Data from PubChem BioAssay AID1347131 (National Center for Advancing Translational Sciences (NCATS), 2019).
The campaign covered roughly 410,000 compounds. About 2,000 (0.49%) were called active. Roughly 8% stayed inconclusive and do not appear here. Calls follow the shape of the full dose curve; tested in HEK293 reporter line. What follows is part of a selection rich in actives, with near analogues and random picks from the rest. A call without a number means that no potency is given here.

experiment: qHTS Assay for Foot and Mouth Disease Virus Antivirals: Primary Screen against the MLPCN compound library; details: FMDV antiviral cell-based qHTS; series mostly up to 57.9 µM; also: nearly all actives have a fitted effect of over 55% in size
Potency is read from the fitted curve at half-maximal effect.

Compound | Potency
CC(C)CN1CCN(C(=O)COC(=O)c2ccc(S(C)(=O)=O)c([N+](=O)[O-])c2)CC1 | inactive
CN(Cc1nc2ccccc2c(=O)[nH]1)C(=O)c1cccc(S(=O)(=O)N2CCCCCC2)c1 | inactive
CCN1C(=O)CC(C(C)C)N(C2CCCC2)c2nc(Nc3ccc(C(=O)NC4CCN(C)CC4)cc3OC)ncc21 (configuration not stated) | inactive
CCCN1C(=O)c2cc(C(=O)Nc3ccccc3OC)ccc2C1Nc1ccccc1OC (configuration not stated) | inactive
Cc1cc(C(=O)C(=O)N(C)C)c(C)n1-c1ccc([N+](=O)[O-])cc1 | inactive
Cc1ccc2nc(-c3ccc(NC(=O)COC(=O)c4ccco4)cc3)sc2c1 | 12.6 µM (active)
COc1ccc(CCN(C)C(=O)c2cc(S(=O)(=O)N3CCCCC3)ccc2Cl)cc1OC | inactive
Cc1ccc(-n2ncc3c(NC4CCCC4)ncnc32)cc1 | 12.6 µM (active)
Cc1ccccc1Nc1sc(C(=O)c2ccccc2)c(N)c1S(C)(=O)=O | inactive
COc1ccc(C)cc1NC(=O)CN(C)S(=O)(=O)c1cc(C)ccc1OC | inactive
Cc1ccc2nc(NC(=O)c3ccco3)sc2c1 | 12.6 µM (active)
CC(C)Oc1ccc(CN2CCC2(C)C(=O)Nc2cccc(Oc3ccccc3)c2)cc1 (configuration not stated) | inactive
CCOc1ccc(N(Cc2cc3cc(C)ccc3[nH]c2=O)C(=O)c2cccc(Cl)c2)cc1 | inactive
O=C1/C(=C/c2ccc(O)c([N+](=O)[O-])c2)SC(=S)N1Cc1ccccc1 | inactive
Cc1oc(-c2cccs2)nc1CSCC(=O)N1CCC2(CC1)OCCO2 | inactive
CCOc1ccc(N2C(=O)S/C(=C\c3cc(OC)c(OC)c(OC)c3)C2=O)cc1 | 10 µM (active)
c1csc(CNc2ccc3c(c2)OCCO3)c1 | inactive
CCOc1ccc2nc(NC(=O)c3cccn(Cc4ccc(C)cc4)c3=O)sc2c1 | inactive
CCOc1ncccc1C(=O)Nc1cc(S(=O)(=O)N(CC)CC)ccc1N1CCOCC1 | inactive
Cc1nn(CC(C)C)c(Cl)c1C(=O)N(C)CC(=O)Nc1ccc(Cl)cc1 | inactive
O=C(Nc1ccccc1)N1CCCN(c2ccc(C(F)(F)F)cn2)CC1 | inactive
Cc1cc(C)cc(NC(=S)N2CCN(C(=O)c3ccco3)CC2)c1 | inactive
COc1cccc(N2CCN(c3c4c(nc5nncn35)CCC4)CC2)c1 | 14.1 µM (active)
Cc1ccc2nc(NC(=O)c3cc(-c4ccco4)nc4ccccc34)sc2c1 | inactive
CCCCCn1c(CCCNC(=O)c2cccc(C)c2)nc2ccccc21 | inactive

Compound | Potency
CCc1nc(SCC(=O)N2CCN(c3ccccc3)CC2)c2oc3ccccc3c2n1 | 25.1 µM (active)
CC(OC(=O)/C=C/c1ccco1)C(=O)NC1CCCCC1C (configuration not stated) | inactive
N=c1ccn(Cc2ccc(Cl)c(Cl)c2)cc1 | inactive
Cc1cc(C)c2sc(N(CCN(C)C)C(=O)c3c(F)cccc3F)nc2c1 | inactive
COc1ccc(/C=N/NC(=O)c2nonc2C)cc1 | 11.2 µM (active)
Cc1cc(C)c(C(N)=O)c(SCC(=O)c2cc(C)c(C)cc2C)n1 | inactive
COc1ccc(-c2cc3c(=O)n(CC(=O)Nc4cccc(Cl)c4)nc(C)n3n2)cc1 | inactive
O=C(c1ccco1)N1CCN(c2ncnc3c(-c4ccc(Cl)cc4)nsc23)CC1 | inactive
COc1ccc(NC(=O)c2cc(-c3ccccn3)nc3ccccc23)cc1S(=O)(=O)N(C)C | inactive
CN1CCN(c2ncnc3c2[nH]c2ccc(F)cc23)CC1 | inactive
O=C(NCCC1=CCCCC1)c1ccc(F)cc1 | 14.1 µM (active)
COc1ccc(C(=O)NCC(=O)N2CCN(C(=O)c3ccco3)CC2)cc1[N+](=O)[O-] | inactive
COc1ccc(-c2noc(CCCC(=O)NC3CCCC3)n2)cc1 | inactive
O=C(/C=C/c1cccs1)N1CCC2(CC1)Oc1ccc(Cl)cc1C(=O)C21CC(c2cccnc2)=NO1 (configuration not stated) | inactive
CCCCC(CC)CNC(=O)c1ccc2c(=O)n(CCOC)c(=O)[nH]c2c1 (configuration not stated) | inactive
COc1ccc2c(Cl)c(C(=O)OCC(=O)c3ccc4c(c3)NC(=O)CO4)sc2c1Cl | inactive
Cn1c(=O)c2c(SCC(=O)N3CCN(c4ccccc4)CC3)nc(C3CC3)nc2n(C)c1=O | inactive
COc1cccc(-n2c(=O)c3c(C)c(C(=O)N(C)C)sc3n(Cc3ccc(F)cc3Cl)c2=O)c1 | inactive
CC(Sc1nc(C(F)(F)F)nc2ccccc12)C(=O)NC1CCCC1 (configuration not stated) | inactive
Cc1[nH]c2ccccc2c1C(=O)CN1C(=O)C(=O)N(CCC2=CCCCC2)C1=O | inactive
CCOC(=O)c1ccc[n+](C(C)C(=O)c2ccc(-c3ccccc3)cc2)c1 (configuration not stated) | inactive
O=C(Nc1nc2ccccc2s1)c1ccc2c(c1)OCO2 | 14.1 µM (active)
COc1ccc(NC(=O)Nc2c(O)ccc3ccccc23)cc1 | inactive
Cc1ccc(OCC(=O)Nc2ccc3c(c2)nc(CCNC(=O)c2ccco2)n3C)cc1 | inactive
CC(C)CC(=O)Nc1ccccc1N1CCN(c2ccccc2)CC1 | inactive

Compound | Potency
COc1ccc(OCC(=O)Nc2nccs2)cc1 | 15.8 µM (active)
Cc1oc(-c2nc3ccccc3n2C)cc1C(=O)c1ccccc1 | 17.8 µM (active)
Cc1ccc2nc(-c3ccc(NC(=O)COC(=O)c4cncc(Br)c4)cc3)sc2c1 | 17.8 µM (active)
Brc1ccc(C2C3=C(Nc4ncnn42)c2ccccc2OC3c2ccncc2)cc1 (configuration not stated) | 17.8 µM (active)
Cc1cc(-c2nc3ccccc3s2)ccc1N | 7.94 µM (active)
Cc1ccc(S(=O)(=O)N/N=C/c2ccc(OCC(=O)N3CCOCC3)cc2)cc1 | inactive
Nc1nonc1-n1nnc(C(=O)N/N=C/c2ccc(O)cc2)c1COc1ccc(F)cc1 | inactive
Cc1cc2sc3ccc(C#CC4(O)CCCCC4)cc3c(=O)c2cc1C | inactive
Nc1nonc1C(=O)NCCNCc1ccc(Cl)c(Cl)c1 | inactive
O=C(Nc1ccc2nc(SCCOc3ccccc3)sc2c1)c1cccs1 | inactive
COc1ccccc1NS(=O)(=O)c1cccc(C(=O)N/N=C/c2ccc(N3CCOCC3)cc2)c1 | inactive
CCc1ccccc1NC(=O)Cn1nc(C)c2nn(-c3ccc(Cl)cc3)c(C)c2c1=O | inactive
O=C(CNc1ccc(F)cc1F)NC(=O)NCc1ccco1 | inactive
CN1/C(=C\C(=O)c2ccco2)C(C)(C)c2ccccc21 | inactive
COc1ccccc1N=C1SCC(=O)N1c1ccccc1OC | inactive
CCCCCc1nnc(NC(=O)c2cccc(S(=O)(=O)N3CCOCC3)c2)s1 | inactive
CN(C)c1ccc(N/C=C/C(=O)c2ccco2)cc1 | 8.91 µM (active)
COc1ccccc1CNC(=O)c1ccc(CS(=O)(=O)c2ccccc2C)o1 | inactive
CCN(C(=O)COC(=O)/C=C/c1cccc(Br)c1)C1CCS(=O)(=O)C1 (configuration not stated) | inactive
CSc1nc(Nc2ccc(C)cc2C)cc(-c2ccccc2)n1 | inactive
Cc1nn(C(C)C)c(C)c1CN1CCCC(C(=O)c2cccc(OC(C)C)c2)C1 (configuration not stated) | inactive
Cc1c(NC(=O)c2ccc(-c3ccccc3)cc2)cccc1C(=O)O | 5.01 µM (active)
Cc1ccc2nc(/C(C#N)=C/c3ccc(-c4cccc(Cl)c4)o3)[nH]c2c1 | inactive
COc1ccc(C(=O)NCc2cc(C)nc3ccccc23)cc1 | inactive
COc1ccc(S(=O)(=O)N2CCCN(CCC(=O)Nc3cccc(C(F)(F)F)c3)CC2)cc1 | inactive

Compound | Potency
O=C(Nc1ccc(N2CCOCC2)c(Cl)c1)c1c(F)c(F)c(F)c(F)c1F | inactive
Cc1ccc(-c2cc(-c3ccc(F)cc3)nc(N)c2C#N)o1 | inactive
COC(=O)C1=C(c2ccc(-c3ccccc3)c(F)c2)C[C@@H]2CC[C@H]1N2C(=O)NC1CCCCC1 | inactive
O=C(CN1CCN(S(=O)(=O)c2cc(C(F)(F)F)ccc2Cl)CC1)N1CCc2ccccc2C1 | inactive
CCc1ccc(OCc2ccc(C(=O)O)o2)cc1 | 10 µM (active)
CCOC(=O)C1(Cc2ccccc2)CCN(Cc2cccn2-c2cccnc2)CC1 | inactive
CCCC(=O)N1CCN(c2nc(CC(C)C)c3c(c2C#N)CCC3)CC1 | inactive
Cc1sc(NC(=O)c2ccccc2)c(C(=O)c2ccccc2)c1C | inactive
CC1(C)NC(=O)N(CCCCOc2ccc3c(c2)CCC3)C1=O | inactive
Cc1sc2ncnc(NCC(c3ccco3)N3CCCC3)c2c1C (configuration not stated) | inactive
N#Cc1cc2c(nc1SCC(=O)Nc1ccc(OC(F)(F)F)cc1)C1CCN2CC1 | 15.8 µM (active)
COc1ccc2[nH]cc(CCNc3ccnc(-c4cccnc4)n3)c2c1 | inactive
COC(=O)c1ccc(CSc2ncnc3ccccc23)o1 | inactive
CCOc1ccccc1N1CCN(CC(=O)Nc2ccccc2C(=O)NC2CC2)CC1 | inactive
CCOc1cc(/C=N/Nc2cc(C)nc(-n3nc(C)cc3C)n2)ccc1O | inactive
COc1ccccc1N1CCN(c2nc(CNC(=O)c3sc(C)nc3C)nc3ccccc23)CC1 | inactive
CC(=O)Nc1ccc(S(=O)(=O)Nc2nc3ccccc3s2)cc1 | inactive
COc1ccc(Oc2ncc3nc(-c4ccccc4)c(=O)n(CCC#N)c3n2)cc1 | inactive
CCOc1ccc(C(=O)Nc2ccc3nc(SCC(=O)N(C)c4ccccc4)sc3c2)cc1 | inactive
Cc1ccc2[nH]c(CSc3nnc(NC(=O)c4ccccc4F)s3)cc(=O)c2c1 | inactive
COc1ccccc1[C@]1(C)ON(c2ccccc2C(F)(F)F)C1=O | 14.1 µM (active)
CC(=O)c1ccc(NC(=O)c2noc3c2CCC3)cc1 | 20 µM (active)
